Source: the supplement of paper PMC11732987, “Enantioselective OTUD7B fragment discovery through chemoproteomics screening and high-throughput optimisation” (Communications Chemistry, 2025)

Legend:
Test in all cases: log2 ratio of Biotin-Ahx-Ub-VS probe labelling (fragment/DMSO); higher = less target engagement (more negative = stronger competition), active = hit call of the paper (q ≤ 0.05, log2 ratio ≤ -1)
Settings in all cases: compound concentration: 200 uM; treatment time: 3 h
USP42 = target: T1, USP42 (UniProt Q9H9J4)
T1 sequence (whole entry): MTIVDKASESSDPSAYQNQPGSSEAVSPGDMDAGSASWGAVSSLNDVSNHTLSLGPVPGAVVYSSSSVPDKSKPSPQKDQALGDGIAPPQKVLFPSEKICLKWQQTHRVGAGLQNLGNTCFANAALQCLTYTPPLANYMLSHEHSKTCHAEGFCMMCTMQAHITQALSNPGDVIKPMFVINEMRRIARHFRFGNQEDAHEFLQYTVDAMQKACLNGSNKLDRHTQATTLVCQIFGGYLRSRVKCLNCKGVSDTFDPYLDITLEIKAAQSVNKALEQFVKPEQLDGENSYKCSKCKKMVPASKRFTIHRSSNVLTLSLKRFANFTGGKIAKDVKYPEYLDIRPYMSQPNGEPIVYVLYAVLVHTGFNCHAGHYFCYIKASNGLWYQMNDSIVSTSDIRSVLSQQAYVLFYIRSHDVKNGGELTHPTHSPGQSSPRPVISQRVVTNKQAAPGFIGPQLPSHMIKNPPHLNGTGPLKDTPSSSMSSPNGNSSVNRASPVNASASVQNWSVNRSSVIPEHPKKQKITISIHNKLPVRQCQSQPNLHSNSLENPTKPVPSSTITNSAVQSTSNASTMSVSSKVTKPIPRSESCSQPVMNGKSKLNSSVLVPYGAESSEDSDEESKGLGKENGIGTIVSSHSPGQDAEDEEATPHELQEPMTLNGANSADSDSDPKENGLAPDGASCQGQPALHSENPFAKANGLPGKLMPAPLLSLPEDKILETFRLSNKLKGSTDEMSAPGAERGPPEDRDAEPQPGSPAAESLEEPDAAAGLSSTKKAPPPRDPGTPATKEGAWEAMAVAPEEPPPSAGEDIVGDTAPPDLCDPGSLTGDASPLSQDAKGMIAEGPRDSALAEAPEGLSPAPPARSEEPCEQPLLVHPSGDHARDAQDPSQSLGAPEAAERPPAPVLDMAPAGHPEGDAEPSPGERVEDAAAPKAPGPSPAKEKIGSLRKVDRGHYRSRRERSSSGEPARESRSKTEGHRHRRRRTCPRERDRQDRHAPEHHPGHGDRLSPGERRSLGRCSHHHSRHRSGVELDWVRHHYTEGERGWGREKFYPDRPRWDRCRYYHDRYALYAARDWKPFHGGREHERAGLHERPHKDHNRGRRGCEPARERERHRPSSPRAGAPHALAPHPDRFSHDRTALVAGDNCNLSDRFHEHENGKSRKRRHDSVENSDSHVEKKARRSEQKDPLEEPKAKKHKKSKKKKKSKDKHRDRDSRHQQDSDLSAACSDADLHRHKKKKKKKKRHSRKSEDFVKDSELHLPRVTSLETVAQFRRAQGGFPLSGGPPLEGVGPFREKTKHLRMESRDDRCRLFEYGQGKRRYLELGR
How it was run: (§1)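 Using Biotin-Ahx-Ub-VS at 0.5 µM final for 1 h, DUBs were labelled in HEK293T lysate (495 µg per sample) that had first been treated in triplicate with fragment at 200 µM or vehicle for 3 h. NeutrAvidin enrichment, LysC and trypsin digestion and diaPASEF LC-MS/MS followed. Spectronaut label-free quantities were global-median-normalised. Values are average log2 fragment/vehicle ratios by unpaired t-test, using proteins with ≥2 unique peptides.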

USP46 = USP46 (UniProt P62068)
How it was run: as §1

USP47 = target: T2, USP47 (UniProt Q96K76)
T2 sequence (whole entry): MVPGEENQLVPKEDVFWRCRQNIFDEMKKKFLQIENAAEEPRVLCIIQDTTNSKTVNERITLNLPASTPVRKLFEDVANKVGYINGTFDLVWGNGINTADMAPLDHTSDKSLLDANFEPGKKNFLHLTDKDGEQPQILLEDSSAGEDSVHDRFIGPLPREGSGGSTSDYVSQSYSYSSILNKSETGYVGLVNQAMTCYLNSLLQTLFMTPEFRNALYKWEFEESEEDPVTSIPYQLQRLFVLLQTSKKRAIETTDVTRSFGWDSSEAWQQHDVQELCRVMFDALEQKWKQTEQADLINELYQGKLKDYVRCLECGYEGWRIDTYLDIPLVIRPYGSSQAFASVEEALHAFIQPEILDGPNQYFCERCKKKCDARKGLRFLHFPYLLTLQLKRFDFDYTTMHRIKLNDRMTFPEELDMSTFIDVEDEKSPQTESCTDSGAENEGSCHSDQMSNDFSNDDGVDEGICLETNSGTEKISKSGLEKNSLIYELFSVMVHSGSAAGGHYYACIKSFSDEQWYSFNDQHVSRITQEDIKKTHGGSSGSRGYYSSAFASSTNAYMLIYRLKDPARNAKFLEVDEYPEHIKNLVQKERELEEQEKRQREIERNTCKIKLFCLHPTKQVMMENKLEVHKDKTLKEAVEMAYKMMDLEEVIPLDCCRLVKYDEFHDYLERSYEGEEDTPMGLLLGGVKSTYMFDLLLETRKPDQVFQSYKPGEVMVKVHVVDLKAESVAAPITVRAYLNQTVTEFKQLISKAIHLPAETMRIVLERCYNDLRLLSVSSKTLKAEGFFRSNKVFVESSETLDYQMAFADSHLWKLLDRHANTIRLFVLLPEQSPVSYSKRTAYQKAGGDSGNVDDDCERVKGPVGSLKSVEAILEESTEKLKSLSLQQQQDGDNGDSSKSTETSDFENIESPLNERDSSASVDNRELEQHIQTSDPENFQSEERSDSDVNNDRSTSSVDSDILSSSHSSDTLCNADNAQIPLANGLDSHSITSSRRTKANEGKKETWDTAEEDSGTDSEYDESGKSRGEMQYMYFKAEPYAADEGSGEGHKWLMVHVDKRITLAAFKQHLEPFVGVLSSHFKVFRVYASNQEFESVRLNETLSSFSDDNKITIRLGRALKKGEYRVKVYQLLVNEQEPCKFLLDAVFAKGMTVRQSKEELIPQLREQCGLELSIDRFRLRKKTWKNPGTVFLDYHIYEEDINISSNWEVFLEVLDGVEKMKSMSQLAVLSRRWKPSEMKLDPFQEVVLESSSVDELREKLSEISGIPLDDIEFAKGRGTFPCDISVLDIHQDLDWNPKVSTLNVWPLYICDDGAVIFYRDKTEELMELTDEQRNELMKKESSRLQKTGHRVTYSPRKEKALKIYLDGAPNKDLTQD
How it was run: as §1

USP48 = target: T3, USP48 (UniProt Q86UV5)
T3 sequence (whole entry): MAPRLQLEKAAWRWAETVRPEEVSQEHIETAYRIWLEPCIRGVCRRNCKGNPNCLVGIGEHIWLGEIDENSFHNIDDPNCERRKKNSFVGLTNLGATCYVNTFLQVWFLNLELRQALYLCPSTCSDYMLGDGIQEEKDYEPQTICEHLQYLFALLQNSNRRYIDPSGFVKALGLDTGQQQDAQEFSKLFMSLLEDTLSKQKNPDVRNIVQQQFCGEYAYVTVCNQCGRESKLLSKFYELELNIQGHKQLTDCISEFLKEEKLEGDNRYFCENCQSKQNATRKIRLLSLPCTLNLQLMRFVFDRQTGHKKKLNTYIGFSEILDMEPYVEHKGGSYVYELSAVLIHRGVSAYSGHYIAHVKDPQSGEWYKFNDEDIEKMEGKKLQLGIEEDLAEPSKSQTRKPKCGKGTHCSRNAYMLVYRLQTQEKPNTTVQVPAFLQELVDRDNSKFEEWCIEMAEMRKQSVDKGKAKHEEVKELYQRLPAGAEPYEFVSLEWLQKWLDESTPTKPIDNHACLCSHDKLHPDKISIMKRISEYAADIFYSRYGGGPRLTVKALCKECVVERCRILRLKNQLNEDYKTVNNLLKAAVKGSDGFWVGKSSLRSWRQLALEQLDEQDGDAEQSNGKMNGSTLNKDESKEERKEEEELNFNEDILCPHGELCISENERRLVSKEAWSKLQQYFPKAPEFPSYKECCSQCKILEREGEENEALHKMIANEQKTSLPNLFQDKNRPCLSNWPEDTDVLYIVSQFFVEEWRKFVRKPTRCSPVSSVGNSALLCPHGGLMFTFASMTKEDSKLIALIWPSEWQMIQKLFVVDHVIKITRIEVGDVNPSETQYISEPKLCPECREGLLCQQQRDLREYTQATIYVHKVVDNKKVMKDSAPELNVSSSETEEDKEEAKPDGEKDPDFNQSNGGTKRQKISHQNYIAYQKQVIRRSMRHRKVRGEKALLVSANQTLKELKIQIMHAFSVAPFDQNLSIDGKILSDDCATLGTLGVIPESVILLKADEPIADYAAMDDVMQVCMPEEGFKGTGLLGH
How it was run: as §1

USP5 = target: T4, USP5 (UniProt P45974)
T4 sequence (whole entry): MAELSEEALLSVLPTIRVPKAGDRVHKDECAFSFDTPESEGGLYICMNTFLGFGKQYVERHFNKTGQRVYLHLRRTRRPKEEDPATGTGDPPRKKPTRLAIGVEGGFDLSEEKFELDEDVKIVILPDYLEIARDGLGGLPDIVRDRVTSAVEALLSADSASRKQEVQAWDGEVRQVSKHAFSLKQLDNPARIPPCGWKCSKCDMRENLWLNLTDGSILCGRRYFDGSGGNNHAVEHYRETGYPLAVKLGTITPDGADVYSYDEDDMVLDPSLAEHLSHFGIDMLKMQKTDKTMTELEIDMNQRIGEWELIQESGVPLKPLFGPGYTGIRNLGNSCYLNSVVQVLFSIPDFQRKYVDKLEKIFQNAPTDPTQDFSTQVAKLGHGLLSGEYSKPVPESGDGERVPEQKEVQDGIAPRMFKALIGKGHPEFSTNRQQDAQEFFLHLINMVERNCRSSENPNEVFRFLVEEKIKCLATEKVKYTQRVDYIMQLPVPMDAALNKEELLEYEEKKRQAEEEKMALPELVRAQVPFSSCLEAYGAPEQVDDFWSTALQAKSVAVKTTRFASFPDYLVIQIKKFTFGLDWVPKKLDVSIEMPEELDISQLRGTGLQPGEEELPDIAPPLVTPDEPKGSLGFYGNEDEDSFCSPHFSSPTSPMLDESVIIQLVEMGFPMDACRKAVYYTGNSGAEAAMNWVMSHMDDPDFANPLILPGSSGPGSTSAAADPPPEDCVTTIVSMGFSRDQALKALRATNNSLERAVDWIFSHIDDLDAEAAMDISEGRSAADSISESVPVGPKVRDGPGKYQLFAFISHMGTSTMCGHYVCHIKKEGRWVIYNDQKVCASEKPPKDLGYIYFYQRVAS
How it was run: as §1

USP54 = USP54 (UniProt Q70EL1)
How it was run: as §1

USP7 = USP7 (UniProt Q93009)
How it was run: as §1

USP8 = target: T5, USP8 (UniProt P40818)
T5 sequence (whole entry): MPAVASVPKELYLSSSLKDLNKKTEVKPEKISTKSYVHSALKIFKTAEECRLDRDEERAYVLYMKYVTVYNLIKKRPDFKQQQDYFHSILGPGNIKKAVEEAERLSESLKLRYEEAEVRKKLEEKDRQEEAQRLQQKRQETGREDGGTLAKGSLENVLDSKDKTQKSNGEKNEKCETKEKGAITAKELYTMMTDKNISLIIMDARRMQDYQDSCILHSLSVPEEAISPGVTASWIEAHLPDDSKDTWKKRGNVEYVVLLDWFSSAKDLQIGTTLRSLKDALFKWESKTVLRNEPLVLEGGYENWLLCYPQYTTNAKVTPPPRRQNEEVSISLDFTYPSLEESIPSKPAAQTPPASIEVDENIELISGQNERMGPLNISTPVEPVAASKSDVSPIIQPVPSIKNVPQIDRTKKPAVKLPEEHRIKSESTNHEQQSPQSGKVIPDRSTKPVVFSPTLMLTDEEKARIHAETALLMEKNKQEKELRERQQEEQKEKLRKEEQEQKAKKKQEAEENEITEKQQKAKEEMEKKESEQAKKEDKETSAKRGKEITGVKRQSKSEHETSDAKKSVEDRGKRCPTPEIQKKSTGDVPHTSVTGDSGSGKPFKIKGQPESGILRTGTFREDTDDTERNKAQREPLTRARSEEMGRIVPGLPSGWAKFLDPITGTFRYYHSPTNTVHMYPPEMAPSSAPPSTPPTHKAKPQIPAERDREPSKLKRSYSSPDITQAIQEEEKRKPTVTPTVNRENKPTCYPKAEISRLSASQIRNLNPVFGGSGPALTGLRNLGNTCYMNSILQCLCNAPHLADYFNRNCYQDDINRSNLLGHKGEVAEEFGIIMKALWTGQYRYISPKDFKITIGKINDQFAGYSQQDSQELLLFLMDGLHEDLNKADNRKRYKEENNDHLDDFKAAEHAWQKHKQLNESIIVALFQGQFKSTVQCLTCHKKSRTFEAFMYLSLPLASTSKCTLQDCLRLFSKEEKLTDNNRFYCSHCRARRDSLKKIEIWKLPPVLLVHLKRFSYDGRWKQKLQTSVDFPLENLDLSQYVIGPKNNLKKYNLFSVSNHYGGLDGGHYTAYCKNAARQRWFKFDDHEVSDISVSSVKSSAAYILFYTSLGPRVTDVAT
How it was run: as §1

Measured: log2 ratio of Biotin-Ahx-Ub-VS probe labelling

USP46, sequence (P62068 whole entry): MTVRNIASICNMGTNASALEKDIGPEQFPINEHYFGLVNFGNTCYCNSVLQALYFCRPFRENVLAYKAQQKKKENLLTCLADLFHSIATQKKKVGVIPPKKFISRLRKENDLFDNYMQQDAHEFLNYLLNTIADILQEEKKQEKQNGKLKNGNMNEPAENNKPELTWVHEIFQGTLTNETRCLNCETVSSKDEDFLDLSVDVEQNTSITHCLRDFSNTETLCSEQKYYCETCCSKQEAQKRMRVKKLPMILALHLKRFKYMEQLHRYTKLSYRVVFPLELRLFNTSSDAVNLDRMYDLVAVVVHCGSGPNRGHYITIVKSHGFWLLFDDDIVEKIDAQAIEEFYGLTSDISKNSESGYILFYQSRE
USP7, sequence (Q93009 whole entry, looked up): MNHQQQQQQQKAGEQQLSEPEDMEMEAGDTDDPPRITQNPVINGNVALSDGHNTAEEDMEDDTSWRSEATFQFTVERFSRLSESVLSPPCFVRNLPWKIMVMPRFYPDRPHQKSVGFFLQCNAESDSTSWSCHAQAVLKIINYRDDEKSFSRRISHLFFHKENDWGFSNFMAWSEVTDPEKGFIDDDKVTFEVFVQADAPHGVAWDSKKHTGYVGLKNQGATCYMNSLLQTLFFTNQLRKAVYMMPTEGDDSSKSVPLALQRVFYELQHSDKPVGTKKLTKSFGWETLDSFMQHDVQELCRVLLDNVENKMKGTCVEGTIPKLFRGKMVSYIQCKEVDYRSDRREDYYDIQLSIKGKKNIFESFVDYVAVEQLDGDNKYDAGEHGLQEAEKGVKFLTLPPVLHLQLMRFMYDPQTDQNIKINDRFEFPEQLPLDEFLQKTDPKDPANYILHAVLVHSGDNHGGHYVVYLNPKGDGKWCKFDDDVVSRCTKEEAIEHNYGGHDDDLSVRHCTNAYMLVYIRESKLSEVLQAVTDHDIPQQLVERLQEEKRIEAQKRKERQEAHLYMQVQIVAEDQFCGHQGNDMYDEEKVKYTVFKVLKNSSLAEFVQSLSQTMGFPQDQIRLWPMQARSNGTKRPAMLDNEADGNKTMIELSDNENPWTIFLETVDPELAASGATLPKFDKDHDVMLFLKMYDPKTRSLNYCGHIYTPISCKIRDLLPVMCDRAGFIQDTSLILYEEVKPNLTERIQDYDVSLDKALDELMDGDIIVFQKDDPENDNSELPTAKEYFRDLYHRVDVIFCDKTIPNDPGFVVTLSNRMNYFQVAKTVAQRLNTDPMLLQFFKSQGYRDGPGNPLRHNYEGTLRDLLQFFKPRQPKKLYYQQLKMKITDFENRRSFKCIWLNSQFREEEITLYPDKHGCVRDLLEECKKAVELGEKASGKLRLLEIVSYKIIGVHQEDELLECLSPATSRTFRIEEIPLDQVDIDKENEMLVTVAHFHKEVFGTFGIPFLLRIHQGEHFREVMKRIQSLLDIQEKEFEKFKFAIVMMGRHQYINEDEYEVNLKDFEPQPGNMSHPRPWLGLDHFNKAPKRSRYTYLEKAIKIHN
USP54, sequence (Q70EL1 whole entry): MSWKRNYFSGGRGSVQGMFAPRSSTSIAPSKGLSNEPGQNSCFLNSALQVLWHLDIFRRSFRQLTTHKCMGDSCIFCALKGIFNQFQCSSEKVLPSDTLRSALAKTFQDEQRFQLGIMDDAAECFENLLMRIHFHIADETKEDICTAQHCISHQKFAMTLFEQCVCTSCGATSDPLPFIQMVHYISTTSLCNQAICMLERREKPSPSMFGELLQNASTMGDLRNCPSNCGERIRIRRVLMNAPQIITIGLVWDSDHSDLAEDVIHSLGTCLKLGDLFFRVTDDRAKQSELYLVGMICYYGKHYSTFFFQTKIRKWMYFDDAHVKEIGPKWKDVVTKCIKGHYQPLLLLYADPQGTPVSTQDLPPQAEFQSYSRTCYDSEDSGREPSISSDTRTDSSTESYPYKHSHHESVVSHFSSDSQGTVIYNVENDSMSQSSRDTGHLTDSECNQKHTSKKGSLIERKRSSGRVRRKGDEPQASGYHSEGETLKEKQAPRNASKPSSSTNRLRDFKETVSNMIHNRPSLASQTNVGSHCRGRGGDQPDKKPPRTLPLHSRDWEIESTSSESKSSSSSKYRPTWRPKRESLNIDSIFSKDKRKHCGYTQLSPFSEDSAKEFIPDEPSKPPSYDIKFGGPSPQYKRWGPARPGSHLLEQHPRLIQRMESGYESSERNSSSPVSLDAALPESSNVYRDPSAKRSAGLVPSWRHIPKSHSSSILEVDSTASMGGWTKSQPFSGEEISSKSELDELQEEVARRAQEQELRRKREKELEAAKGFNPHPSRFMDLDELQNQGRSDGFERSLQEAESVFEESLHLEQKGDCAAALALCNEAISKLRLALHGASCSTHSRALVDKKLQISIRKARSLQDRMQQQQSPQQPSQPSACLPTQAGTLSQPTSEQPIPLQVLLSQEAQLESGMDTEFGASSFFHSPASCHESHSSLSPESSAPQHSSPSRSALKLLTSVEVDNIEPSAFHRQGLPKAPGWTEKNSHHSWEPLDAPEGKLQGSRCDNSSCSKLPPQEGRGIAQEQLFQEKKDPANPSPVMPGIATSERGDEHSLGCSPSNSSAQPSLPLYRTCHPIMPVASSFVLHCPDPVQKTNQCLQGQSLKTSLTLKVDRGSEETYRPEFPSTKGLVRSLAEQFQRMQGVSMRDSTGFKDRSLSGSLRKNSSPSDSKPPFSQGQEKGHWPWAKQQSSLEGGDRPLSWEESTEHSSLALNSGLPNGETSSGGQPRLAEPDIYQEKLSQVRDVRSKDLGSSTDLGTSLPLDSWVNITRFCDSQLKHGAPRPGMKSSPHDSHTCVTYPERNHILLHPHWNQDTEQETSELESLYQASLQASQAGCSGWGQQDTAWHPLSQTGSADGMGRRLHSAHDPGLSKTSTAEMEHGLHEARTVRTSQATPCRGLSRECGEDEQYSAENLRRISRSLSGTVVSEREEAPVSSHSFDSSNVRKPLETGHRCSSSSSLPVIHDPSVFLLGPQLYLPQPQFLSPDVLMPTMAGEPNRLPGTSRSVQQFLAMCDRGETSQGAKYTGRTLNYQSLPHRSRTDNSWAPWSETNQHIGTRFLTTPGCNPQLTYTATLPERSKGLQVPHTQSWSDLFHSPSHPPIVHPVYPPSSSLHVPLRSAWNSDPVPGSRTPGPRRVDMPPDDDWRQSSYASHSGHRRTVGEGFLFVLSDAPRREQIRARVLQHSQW

O=C(CCl)N1CCC(O)(Cc2ccc(F)cc2)C1 (stereo not drawn)
inactive: USP42 0.0317 | USP46 -0.0773 | USP47 -0.574 | USP48 -0.434 | USP5 0.465 | USP54 -0.501 | USP7 -0.133 | USP8 -0.169
